Screening data (PubChem)
Sampled rows, rich in hits. Any-hit rate of the full collection: about 7.6%.
NS3h inh CB – HCV NS3 helicase inhibitors, primary screen, biochemical, fluorescence polarization, ChemBridge library; inhibition, % at 100 µM; AID 687043, 2013; 16,000 tested, 1.6% active; NS3h Cy5-dT15 DNA binding; Hepatitis C virus NS3 helicase;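 active means inhibition above the average over every tested compound plus 3 SD, cut at about 40% in these data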
Cy5 interf NS3h – Cy5 fluorescence quenchers or enhancers, artefact control for HCV NS3 helicase inhibitor project, biochemical, ChemBridge library, Cy5 readout; Cy5-dT15 DNA with NS3h, fluorescence interference; actives lie on both sides; signal over control mean, under 1 quenches; fluorescence interference ratio at 100 µM; 16,000 tested, 6% active; AID 720488, 2013;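 active means compound fluorescence over control fluorescence at most 0.8, a quencher, or at least a set upper limit, an enhancer; inactive means ratio between 0.8 and the set upper limit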
The depositor's hits bear a star.

SMILES	NS3h inh CB	Cy5 interf NS3h
C=CCOc1ccc(Cl)cc1/C=C1/SC(=S)NC1=O	12	1.2*
O=C1NC(=O)N(c2ccc(Cl)cc2)C(=O)/C1=C\c1ccc(-c2ccc([N+](=O)[O-])cc2)o1	8	1
COc1ccc(N2C(=O)CC(Sc3nnc(-c4ccccc4)n3-c3ccccc3)C2=O)cc1 (stereo unspecified)	4	0.99
O=S(=O)(Nc1ccc(O)c(Cl)c1)c1cc(Cl)ccc1Cl	2	0.94
O=C(Cc1ccccc1)NC(c1ccco1)c1c(O)ccc2ccccc12 (stereo unspecified)	5	0.59*
Cc1ccc(-c2ccccc2)n1-c1ccccc1C(=O)O	7	1.1
O=C(/C=C\Nc1ccccc1[N+](=O)[O-])c1ccc2c(c1)OCO2	48*	0.64*
CC1=NN(C(=O)c2cccnc2)C(C)(O)C1(C)C (stereo unspecified)	-2	0.65*
CCOc1ccccc1N1C(=O)NC(=O)/C(=C/C=C/c2ccco2)C1=O	43*	1.2
O=C(Nc1ccc(NC(=O)c2ccc(-c3ccc([N+](=O)[O-])cc3)o2)cc1)c1ccco1	-40	0.67*
CCOC(=O)c1c(N)n(-c2ccc(OC)cc2)c2nc3ccccc3nc12	15	0.97
CCOc1ccccc1NC(=O)c1c(NC(=O)c2cccs2)sc2c1CCCC2	41*	1
COC(=O)c1ccccc1NC(=O)CSc1nnc(-c2cccc(F)c2)n1-c1ccccc1	15	0.84
CCOc1ccccc1NC(=O)CN(c1ccc(C)cc1)S(=O)(=O)c1ccc(OC)c(OC)c1	15	0.97
COc1ccc([N+](=O)[O-])cc1/C=C1\SC(=S)N(C2CCCCC2)C1=O	0	1
Cc1cccc(N2C(=O)/C(=C/c3ccc4c(c3)OCO4)SC2=S)c1C	14	0.77*
CCOCCOC(=O)c1ccc(NC(=O)COc2c(C)cccc2C)cc1	15	0.96
COc1cc(/C=C2/C(=O)NC(=O)N(c3cccc(C)c3)C2=O)ccc1OCCOc1ccc([N+](=O)[O-])cc1	40	0.89
COc1ccc(Oc2ccc(N)cc2)cc1	-12	0.92
Nc1ccc(Oc2ccc(N)c(N)c2)cc1	-10	0.19*
COc1ccc(NC(=O)c2c(NC(=O)C(Cl)(Cl)Cl)sc3c2CCC3)cc1	27	0.6*
N/C(Cc1ccc([N+](=O)[O-])cc1)=N/OC(=O)c1cccc(I)c1	14	1.1
Cc1cccc(/C=N\NC(=O)c2cncc(Br)c2)c1O	6	1
O=C1C(=O)N(c2nccs2)C(c2cccc(Br)c2)C1=C(O)c1ccc(F)cc1 (stereo unspecified)	2	0.83
CC1(C)Nc2ccccc2N(Cc2ccccc2)C1=O	1	1
SMILES	NS3h inh CB	Cy5 interf NS3h
CCOC(=O)c1c[nH]c2c(C)cccc2c1=O	2	0.96
CCOC(=O)c1c(C)[nH]c(C=C2C(=O)C=Cc3ccccc32)c1O	-8	0.43*
CCOc1cc(OCC)cc(C(=O)Nc2ccc(F)c([N+](=O)[O-])c2)c1	16	1.1
O=C1c2cccnc2C(=O)N1c1ccc(Oc2ccc(N3C(=O)c4cccnc4C3=O)cc2)cc1	19	0.68*
CN1C(=O)/C(=C/c2c(Cl)cccc2Cl)SC1=S	-8	0.96
CC1=NN(c2ccc(S(N)(=O)=O)cc2)C(=O)/C1=C\c1ccc(C(C)C)cc1	7	0.94
CCOC(=O)C1=C(C)NC(C)=C(C(=O)OC)C1c1ccco1 (stereo unspecified)	-3	0.91
CCN(CC)c1ccc(NC(=O)c2ccc(Br)cc2)cc1	8	1
Cc1ccc(C)n1-c1ccc(Br)cc1C(=O)O	49*	1.1
O=C(NCc1ccc(Cl)cc1)c1cnn2c(C(F)(F)F)cc(-c3ccco3)nc12	12	0.59*
O=C1NC(=S)N(c2ccc(F)cc2)C(=O)/C1=C/c1ccc(F)cc1	8	0.65*
O=C(Cc1ccc(Br)cc1)NCC1CCCO1 (stereo unspecified)	-12	1.1
O=C(/C=C/c1ccc(-c2ccc([N+](=O)[O-])cc2)o1)c1cc2ccccc2o1	3	1
O=C(Nc1ccc(Cl)cc1)Nc1nnc(Cc2ccc(Cl)cc2)s1	-2	1.1
O=C(NN1C(=O)c2ccccc2C1=O)c1ccccc1Br	-3	1
NC(=O)CN1C(=O)/C(=C2\SC(=S)N(Cc3ccccc3)C2=O)c2ccccc21	7	0.8*
O=C1Nc2ccccc2C1(O)C/C(=N\O)c1ccc(Cl)cc1 (stereo unspecified)	2	0.98
CS(=O)(=O)N1CCN(Cc2ccccc2Cl)CC1	1	0.61*
O=C1C=CC(=O)N1c1ccccc1SC(F)(F)F	45*	0.79*
C=CCc1c(C)nc2cc(-c3cccc(F)c3)[nH]n2c1=O	11	1.2*
CCOC(=O)CC(O)(c1ccccc1)C(F)(F)C(F)F (stereo unspecified)	8	0.75*
Cc1ccc(C(=O)O/N=C(/N)c2cccnc2)cc1[N+](=O)[O-]	7	0.66*
Cc1[nH]c2ccccc2c1/C=N\NC(=O)c1cccc([N+](=O)[O-])c1	-2	0.63*
CC(C)CCNC(=O)C(=O)NCc1ccc(Cl)cc1	9	1.1
COC(=O)c1cnn2c(C(F)(F)F)cc(-c3ccccc3)nc12	10	1
SMILES	NS3h inh CB	Cy5 interf NS3h
O=C1/C(=C\c2ccc(-c3ccccc3Cl)o2)SC(=S)N1C1CCS(=O)(=O)C1 (stereo unspecified)	6	1
CCC(=O)Nc1nc(C)c(-c2csc(Nc3cc(C)ccn3)n2)s1	14	0.98
COc1ccc(NC(=O)c2ccc(NC(=O)C(C)(C)C)cc2)cc1	9	1
O=S(=O)(Nc1ccc(O)cc1)c1ccc(Br)cc1	1	1
COc1cccc(N2C(=O)C(=Cc3ccc(OC)cc3OC)C(=O)NC2=S)c1	16	0.93
CC(=O)Oc1ccc2c(=O)c(-c3nc4ccccc4[nH]3)c(C)oc2c1	34	1
COC(=O)C1=C(C)N(C)C(=O)/C1=C\c1ccc(C(=O)OC)cc1	5	1.1
Cc1ccnc(NS(=O)(=O)c2ccc(NC(=O)c3cc(Cl)ccc3[N+](=O)[O-])cc2)n1	6	1.1
COC(=O)c1ccccc1NC(=O)CSC(N)=O	24	0.94
Cc1ccc(OCC(N)=O)c(Br)c1	-13	1.1
CCOc1cc(OCC)cc(C(=O)Nc2cccc(C(F)(F)F)c2)c1	21	0.5*
Cc1ccc(CNC(=O)C(=O)Nc2cc(Cl)ccc2C)cc1	5	1
COc1ccc(OC(C)C(=O)Nc2ccc(N(C)C)cc2)cc1 (stereo unspecified)	-3	1
Cc1ccc(C(=O)Nc2ccc(I)cc2)cc1[N+](=O)[O-]	14	1.1
CC(C)c1ccc(N(CC(N)=O)S(=O)(=O)c2ccccc2)cc1	15	1
